This is a sample that favours compounds with a hit; in the whole collection about 9% have one here.
BAZ2B inh – BAZ2B (human) inhibition; Potency, µM (highest dose often 114 µM), usual class: inhibitors; actives 4.4% (n = 360,000); Q9UIF8; AlphaScreen BAZ2B-H3K14Ac peptide displacement; also: nearly all actives have a fitted effect of over 60% in size
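AlphaScreen luminescence quantifies BAZ2B engagement of H3K14Ac peptide; the protein and biotinylated peptide are both at 50 nM final, buffer PBS pH 7.4 with 0.01% Tween-20, all steps at room temperature.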
HP1b chromo inh – inhibitors of HP1-beta chromodomain binding to methylated histone tails. P83916. AlphaScreen HP1-beta / biotin-H3K9me3 peptide binding. Potency, µM (doses to about 114 µM), actives largely listed as inhibitors. actives 0.56% (n = 390,000). AID 540317; also: nearly all actives have a fitted effect of over 70% in size
Target sequence (P83916 whole entry, looked up): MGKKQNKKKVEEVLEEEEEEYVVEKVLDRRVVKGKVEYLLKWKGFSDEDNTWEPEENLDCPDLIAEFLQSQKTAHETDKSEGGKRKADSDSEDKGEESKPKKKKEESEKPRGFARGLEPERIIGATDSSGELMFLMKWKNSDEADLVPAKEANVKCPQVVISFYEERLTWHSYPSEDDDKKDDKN
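AlphaScreen: HP1-beta (50 nM) preformed 30 min with biotin-H3(1-18)K9me3 peptide (50 nM) in PBS pH 7.4, 0.01% Tween-20. Compound added for 30 min at RT, then streptavidin donor/nickel chelate acceptor beads (10 ug/mL) for 30 min.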
G9a block – blocks human histone lysine methyltransferase G9a; Q96KQ7; G9a H3K9 monomethylation, AlphaScreen, 2 h; Potency, µM (top dose mostly 102 µM), actives largely listed as inhibitors; actives 8.8% (n = 350,000); AID 504332; also: nearly all actives have a fitted effect of over 75% in size
Target sequence (Q96KQ7 913-1193 limits assumed): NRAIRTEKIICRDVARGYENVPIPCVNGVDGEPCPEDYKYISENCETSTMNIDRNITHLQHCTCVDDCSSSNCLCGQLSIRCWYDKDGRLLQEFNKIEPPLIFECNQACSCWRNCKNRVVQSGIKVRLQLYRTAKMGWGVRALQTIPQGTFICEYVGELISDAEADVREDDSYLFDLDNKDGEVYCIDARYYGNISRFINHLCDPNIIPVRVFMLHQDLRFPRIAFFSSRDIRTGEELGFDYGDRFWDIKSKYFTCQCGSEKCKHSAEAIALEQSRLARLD
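Step 1: enzyme (final 20 nM) with compound, 15 min RT. Step 2: substrate peptide 500 nM and SAM 20 uM, 2 h RT. Step 3: anti-H3K9me1 antibody and AlphaScreen beads, 10 min, then plate read.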
PLK1 PBD inh – blocks phosphopeptide binding to human PLK1 polo-box domain; actives 2.8% (n = 360,000); Plk1 PBD binding of FITC phosphopeptide, fluorescence polarization; P53350; Potency, µM, most hits filed as inhibitors; AID 720504; also: series mostly up to about 57 µM; nearly all actives have a fitted effect of over 65% in size
ALOX12 inh – ALOX12 (human) lipoxygenase inhibition; P18054; purified 12hLO, xylenol orange hydroperoxide absorbance; Potency, µM (top dose mostly 108 µM), most hits filed as inhibitors; actives 1.1% (n = 580,000); AID 1671190
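Hydroperoxide product was detected by ferrous iron/xylenol orange as the 573 to 405 nm absorbance ratio. Arachidonic acid at 40 uM (final) was turned over for 30 min at room temperature by 150 nM human 12hLO, pH 7.0 Hepes buffer, after 15 min compound preincubation.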
JMJD2A Tudor inh – JMJD2A Tudor domain (human) inhibition | actives 4.4% (n = 390,000) | AlphaScreen JMJD2A-Tudor / H3K4me3 peptide binding | O75164 | Potency, µM (doses to about 114 µM), usual class: inhibitors; also: nearly all actives have a fitted effect of over 50% in size
Each line names hits and unclear results; the compound was inactive in the other large screens. Calls follow the shape of the dose curve; as a rule, active = well fitted curve in the direction sought with a large enough effect; inconclusive = small, poorly fitted or top-dose-only effect, or another doubt; inactive = no such curve, though single readings can be large; an effect the other way counts as inactive or inconclusive.

CCOc1cc(Br)cc(/C=C2\SC(=Nc3ccccc3)NC2=O)c1O	PLK1 PBD inh inconclusive (no result: G9a block)
CC1CCCN(Cc2c(C(=O)N3CCc4ccccc4C3)nc3ccc(Cl)cn23)C1 (stereo not drawn)	BAZ2B inh inconclusive
Cc1ccc(NC(=O)CN2C(=O)C(c3ccc(C(C)(C)C)cc3)=NC2(C)C)cc1	none (no result: PLK1 PBD inh)
COc1cc(NC(=O)[C@H](C)NC(=O)N2CCn3c2nc2ccccc23)cc(OC)c1	BAZ2B inh 50µM, PLK1 PBD inh inconclusive
COC(=O)CNC(=O)C1=NOC2CN(C(=O)C3CC3)CC12 (stereo not drawn)	none (no result: BAZ2B inh, HP1b chromo inh, G9a block, PLK1 PBD inh, JMJD2A Tudor inh)
COc1ccc(C2(C)NC(=O)N(CC(=O)c3cc(C)n(C4CC4)c3C)C2=O)cc1OC (stereo not drawn)	BAZ2B inh inconclusive
Cc1ccc(-n2nc3c(c2NC(=O)c2ccco2)CS(=O)C3)c(C)c1 (stereo not drawn)	G9a block 14µM, ALOX12 inh inconclusive
CC1=CC(c2ccc(Cl)cc2)n2nc(NS(=O)(=O)c3ccc(C)cc3)nc2N1 (stereo not drawn)	G9a block 32µM, PLK1 PBD inh inconclusive, ALOX12 inh inconclusive
O=C(O)c1cc(S(=O)(=O)Nc2ccc3oc(=O)sc3c2)ccc1O	BAZ2B inh inconclusive, G9a block inconclusive, PLK1 PBD inh 6.7µM, ALOX12 inh inconclusive, JMJD2A Tudor inh inconclusive
CC(=O)NC(c1ccc(N(C)C)cc1)c1cc(Cl)c2cccnc2c1O (stereo not drawn)	ALOX12 inh inconclusive (no result: BAZ2B inh, HP1b chromo inh, G9a block, JMJD2A Tudor inh)
COc1ccc(OC)c(-c2nnc(NC(=O)C(C)Sc3nncn3C)s2)c1 (stereo not drawn)	G9a block 32µM
NS(=O)(=O)c1ccc(NC(=O)CSC2CCCCC2)cc1	G9a block inconclusive, PLK1 PBD inh 29.9µM, JMJD2A Tudor inh 28.2µM
COc1ccc(Br)cc1C1CC(=O)N2CN(Cc3ccccc3)CSC2=C1C#N (stereo not drawn)	G9a block 1.41µM, PLK1 PBD inh inconclusive, ALOX12 inh inconclusive, JMJD2A Tudor inh inconclusive
COCCn1c(=S)[nH]c2cc(C(=O)NC3CCCCC3C)ccc2c1=O (stereo not drawn)	none (no result: BAZ2B inh, HP1b chromo inh, G9a block, JMJD2A Tudor inh)
COc1cccc(/C=C2\SC(=S)N(CCCC(=O)N3CCCCC3)C2=O)c1	BAZ2B inh 11µM, HP1b chromo inh inconclusive, G9a block 25µM, JMJD2A Tudor inh 40µM
CCC1=NC(c2ccc(OC)c(OC)c2)N(O)C1(C)C (stereo not drawn)	PLK1 PBD inh 30µM, JMJD2A Tudor inh inconclusive
Cc1ccc(S(=O)(=O)N2CCN(C(=O)COC(=O)CCOc3ccccc3C)CC2)c(C)c1	G9a block 11µM, ALOX12 inh inconclusive
CCOC(=O)Cc1csc(NC(=O)/C=C/c2ccc(Br)o2)n1	G9a block 50µM
COc1ccc(-c2cn(-c3ccc(C)cc3)c(=O)n2CC(=O)Nc2cccc(F)c2)cc1	BAZ2B inh inconclusive, G9a block inconclusive, ALOX12 inh inconclusive, JMJD2A Tudor inh 79.4µM
Cc1nn(-c2ccccc2)c(C)c1C1C(C#N)=C(N)Oc2n[nH]c(C)c21 (stereo not drawn)	G9a block inconclusive
Cc1sc(NC(=O)/C=C/c2ccco2)c(C(=O)O)c1C	BAZ2B inh inconclusive, G9a block 45µM
Cc1cc(C)n(/N=C/c2ccccc2O)c(=O)c1	BAZ2B inh 50.1µM, G9a block 15.8µM, ALOX12 inh inconclusive, JMJD2A Tudor inh inconclusive
Cc1ccc(C)c(NC(=O)Cc2ccsc2)c1	none (no result: BAZ2B inh, HP1b chromo inh, G9a block, PLK1 PBD inh, JMJD2A Tudor inh)
COc1ccccc1/C=C/C1=NC(=C\C=C/c2ccccc2)/C(=O)O1	BAZ2B inh inconclusive, HP1b chromo inh inconclusive, G9a block inconclusive, ALOX12 inh 45µM, JMJD2A Tudor inh 56µM
COc1cccc(N2CCN(C(=O)c3cc4c(=O)n(Cc5cccs5)ccc4nc3C)CC2)c1	JMJD2A Tudor inh inconclusive (no result: PLK1 PBD inh)
Cc1[nH]n(-c2ccccc2)c(=O)c1N=Nc1ccccc1O	BAZ2B inh inconclusive, G9a block inconclusive, JMJD2A Tudor inh inconclusive
O=C(c1ccc(-c2cccc(C(F)(F)F)c2)o1)N1CCOCC1	G9a block inconclusive
CC(=O)NC[C@H]1O[C@@H](CC(=O)NCc2ccc(F)cc2)[C@H](O)[C@@H]1O	none (no result: BAZ2B inh, HP1b chromo inh, G9a block, PLK1 PBD inh, JMJD2A Tudor inh)
Cc1c(C(=O)O)c(O)cc2c1C(=O)c1c(O)c([C@@H]3O[C@H](CO)[C@@H](O)[C@H](O)[C@H]3O)c(O)c(O)c1C2=O	HP1b chromo inh inconclusive, JMJD2A Tudor inh 25µM (no result: BAZ2B inh, G9a block)
O=C(COc1c(Br)cc(Br)c2cccnc12)Nc1ccccc1F	BAZ2B inh 50µM, G9a block 45µM, ALOX12 inh inconclusive
Cc1ccc2nc3n(c(=O)c2c1)-c1cc(Cl)ccc1C(=O)NC3Cc1ccccc1 (stereo not drawn)	ALOX12 inh inconclusive (no result: HP1b chromo inh, PLK1 PBD inh, JMJD2A Tudor inh)
CC1=C(CC[C@@H](C)CO)OC2CC3C4CCC5CC(O)CCC5(C)C4CC(=O)C3(C)C12 (stereo partly drawn)	none (no result: BAZ2B inh, G9a block)
CN1/C(=C\C(=S)NC(=O)c2ccccc2Cl)C(C)(C)c2ccccc21	BAZ2B inh 11.2µM, HP1b chromo inh 25.1µM, G9a block 35.5µM, ALOX12 inh 25.1µM, JMJD2A Tudor inh 25.1µM
COc1cccc(C(N)c2nc(-c3cc(F)cc(F)c3)cs2)c1 (stereo not drawn)	none (no result: BAZ2B inh, HP1b chromo inh, G9a block, JMJD2A Tudor inh)
CCOC(=O)c1[nH]c2ccc(Br)cc2c1NC(=O)CCN1CCCC(C)(C)C1	G9a block 8.91µM, ALOX12 inh inconclusive
CCC(=O)Nc1c2c(nn1-c1ccccc1)CSC2	none
Cc1noc(NS(=O)(=O)c2ccc(NC(=O)CSc3nc4c(cc3C#N)CCCC4)cc2)c1C	G9a block 25µM, PLK1 PBD inh inconclusive
N#CCCN1CCN(S(=O)(=O)c2ccc3c(c2)CCC3)CC1	none
O=C1CCC(=O)c2oc3ccccc3c2N1	none
NS(=O)(=O)c1ccc(NC(=S)NC2CCCCCC2)cc1	G9a block inconclusive, PLK1 PBD inh 18.9µM, ALOX12 inh inconclusive
CCCc1cc(-c2n[nH]c(=S)n2C(C)c2ccccc2)cs1 (stereo not drawn)	G9a block inconclusive, ALOX12 inh inconclusive
O=C1CSC(c2ccccc2O)N1Cc1ccccc1 (stereo not drawn)	none
S=C(NNc1ccnc2cc(Cl)ccc12)Nc1ccccc1Cl	BAZ2B inh inconclusive, HP1b chromo inh inconclusive, G9a block 11.2µM, PLK1 PBD inh 15µM, ALOX12 inh inconclusive, JMJD2A Tudor inh 56.2µM
CS(=O)(=O)Nc1cccc(NC(=O)c2ccc(-n3ccnc3)c3ccoc23)c1	ALOX12 inh 10µM (no result: BAZ2B inh, HP1b chromo inh, G9a block, JMJD2A Tudor inh)
CN1CCc2nc3sc(C(=O)Nc4ccccc4C(F)(F)F)c(N)c3cc2C1	BAZ2B inh inconclusive, G9a block 12.6µM, JMJD2A Tudor inh inconclusive (no result: PLK1 PBD inh)
COCCn1nnnc1C(c1ccc(OC)cc1OC)N1CCN(c2ccccc2F)CC1 (stereo not drawn)	BAZ2B inh inconclusive, G9a block 56µM, ALOX12 inh 40µM
CC(=O)c1ccc(NC(=O)/C(=C\c2ccco2)NC(=O)c2ccco2)cc1	G9a block 50µM
O=C(OCC(=O)N1c2ccccc2Sc2ccccc21)c1cccnc1	none
CCN1CCN(c2ccc(S(=O)(=O)N3CCOCC3)cc2NC(=O)/C=C/c2cccc(OC)c2OC)CC1	G9a block 28.2µM, ALOX12 inh inconclusive
O=C(NC[C@H]1O[C@H](Cc2cc(-c3ccccc3)on2)CC[C@@H]1O)c1cnccn1	none (no result: BAZ2B inh, HP1b chromo inh, G9a block, PLK1 PBD inh, JMJD2A Tudor inh)
Fc1ccc2[nH]c3c(c2c1)CN(C(=S)NCc1ccccc1)CC3	BAZ2B inh 56µM, JMJD2A Tudor inh inconclusive (no result: G9a block)
CCOc1ccccc1NC(=O)COC(=O)C1CC(=O)N(c2c(C)cccc2C)C1 (stereo not drawn)	G9a block 56µM
